Data: the antibiotic and cytotoxicity screens of Wong et al. (2023)
Hit rate of the full screen: of about 39,000 compounds, about 3,300 (8.5%) were called active. Shown is part of a subset that was picked to be rich in actives.

tested on: HepG2; assay: cytotoxicity call (relative viability < 0.9); settings: 10 µM

SMILES | cytotoxicity call
C[C@@H]1CN([C@H](C)CO)C(=O)Cc2cc(NC(=O)Nc3ccccc3)ccc2O[C@@H]1CN(C)Cc1ccc(C(=O)Nc2ccccc2N)cc1 | active
C[C@@H]1CN([C@H](C)CO)S(=O)(=O)c2ccc(C#Cc3ccncc3)cc2O[C@H]1CN(C)C(=O)Nc1ccc2c(c1)OCO2 | inactive
C[C@@H]1CN([C@H](C)CO)C(=O)Cc2cc(NS(C)(=O)=O)ccc2O[C@@H]1CN(C)Cc1ccc(C(F)(F)F)cc1 | inactive
C[C@@H]1CN([C@@H](C)CO)C(=O)c2cc(NC(=O)Cc3cn(C)c4ccccc34)ccc2O[C@@H]1CN(C)C(=O)Nc1ccc(C(F)(F)F)cc1 | inactive
C[C@@H]1CCCCO[C@H](CN(C)Cc2ccc3c(c2)OCO3)[C@@H](C)CN([C@@H](C)CO)C(=O)c2cc(NC(=O)Nc3ccccc3)ccc2O1 | inactive
NC(=O)CCN1C(=O)c2ccccc2C1=O | inactive
COc1ccc(CN(C)C[C@@H]2Oc3ccc(NS(=O)(=O)c4cn(C)cn4)cc3CC(=O)N([C@@H](C)CO)C[C@@H]2C)cc1 | inactive
O=c1c(-c2ccc(O)cc2)coc2c([C@H]3O[C@H](CO)[C@@H](O)[C@H](O)[C@H]3O)c(O)ccc12 | inactive
O=C(CC1CC1)NCc1cnc2n1CCNCC2 | inactive
COc1cccc(NC(=O)N(C)C[C@H]2Oc3cc(C#CC4(O)CCCC4)ccc3S(=O)(=O)N([C@@H](C)CO)C[C@H]2C)c1 | inactive
COc1ccc(S(=O)(=O)Nc2ccc3c(c2)CC(=O)N([C@@H](C)CO)C[C@@H](C)[C@@H](CN(C)Cc2ccc(Cl)c(Cl)c2)O3)cc1 | active
O=C(Nc1ccc(C(F)(F)F)cc1)Nc1ccc2c(c1)[C@H]1C[C@H](CC(=O)N3CCc4ccccc4C3)O[C@@H](CO)[C@H]1O2 | inactive
Cc1noc(C)c1NC(=O)Nc1cccc2c1O[C@H](CN(C)C(=O)NC(C)C)[C@@H](C)CN([C@@H](C)CO)C2=O | inactive
Clc1ccc2ncccc2c1 | inactive
COc1ccc(CN(C)C[C@@H]2Oc3c(NS(=O)(=O)c4cn(C)cn4)cccc3C(=O)N([C@@H](C)CO)C[C@@H]2C)cc1 | inactive
CN(C)c1ccc(O)c2c1C[C@H]1C[C@H]3[C@H](N(C)C)C(=O)C(C(N)=O)=C(O)[C@@]3(O)C(=O)[C@H]1C2=O | inactive

SMILES | cytotoxicity call
Nc1ccccc1C(=O)N1CCOCC1 | inactive
COc1ccccc1C#Cc1ccc2c(c1)O[C@@H](CN(C)Cc1ccncc1)[C@H](C)CN([C@H](C)CO)S2(=O)=O | inactive
COC(=O)C[C@@H]1CC[C@H]2[C@H](COc3ccc(NS(=O)(=O)c4ccccc4Cl)cc3C(=O)N2C)O1 | inactive
C[C@@H]1CN([C@H](C)CO)S(=O)(=O)c2ccc(C#CCN(C)C)cc2O[C@H]1CN(C)S(=O)(=O)c1cccc(F)c1 | inactive
COc1ccc(CN(C)C[C@@H]2OCCCC[C@@H](C)Oc3ccc(NC(=O)Nc4ccccc4)cc3C(=O)N([C@@H](C)CO)C[C@@H]2C)cc1 | inactive
O=C(C[C@@H]1CC[C@@H]2[C@H](COC[C@@H](O)CN2C(=O)c2cccnc2)O1)NCc1ccc(-c2ccccc2)cc1 | inactive
CC(C)=Cc1ccc(C#N)c(=S)[nH]1 | inactive
CN(Cc1ccc(/C=C/C(=O)Nc2ccc(-c3ccccc3)cc2N)cc1)CC12CC3CC(CC(C3)C1)C2 | active
COc1ccc(S(=O)(=O)N(C)C[C@H]2Oc3cc(C#CC4CC4)ccc3S(=O)(=O)N([C@H](C)CO)C[C@@H]2C)cc1 | inactive
C[C@@H]1CN([C@@H](C)CO)C(=O)c2cc(NC(=O)Nc3ccc4c(c3)OCO4)ccc2O[C@@H](C)CCCCO[C@@H]1CN(C)C(=O)Cc1ccccc1 | inactive
Cc1ccc(S(=O)(=O)Nc2ccc3c(c2)C(=O)N([C@H](C)CO)C[C@H](C)[C@@H](CN(C)Cc2ccc(C(F)(F)F)cc2)OCCCC[C@@H](C)O3)cc1 | inactive
CC(C)NCCCn1c(Sc2cc3c(cc2I)OCO3)nc2c(N)ncnc21 | active
CO[C@H]1CN(C)C(=O)c2cc(NC(=O)C3CC3)ccc2OC[C@@H](C)N(C(=O)C2CCOCC2)C[C@H]1C | inactive
N[C@@H](COCc1ccccc1)C(=O)O | inactive
C[C@@H]1CCCCO[C@@H](CN(C)C(=O)Nc2ccc(F)cc2)[C@@H](C)CN([C@H](C)CO)C(=O)c2cc(NS(=O)(=O)c3ccc(Cl)cc3)ccc2O1 | inactive
